Screening data as filed in PubChem BioAssay.
The list is not random: actives were taken first. Their share in the collection is about 20%.
CHX counter: Cycloheximide Counterscreen for Small Molecule Inhibitors of Shiga Toxin; cell reporter, cycloheximide protein synthesis inhibition counterscreen; 300,000 tested, 12% active; max response, %; AID 2314, 2010; in the data active = max response mostly above about 13%, no sharp cut-off; inactive = mostly below about 14%; also: read at 38.3 µM for the half of the compounds with a filed dose
Pf growth 96h: Primary qHTS for delayed death inhibitors of the malarial parasite plastid, 96 hour incubation | 320,000 tested, 6.9% active | Potency, µM (series often up to 28.7 µM), actives largely listed as inhibitors | P. falciparum luciferase reporter growth, 96 h | AID 504834, 2011
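P. falciparum expressing integrated firefly luciferase grown in erythrocytes (2% hematocrit, 0.05% parasitemia final) with compounds for 96 hours at 37 C, 5% CO2. Growth inhibition read as loss of luminescence after adding luciferase detection reagent.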
Shiga inhibitor: A qHTS for Small Molecule Inhibitors of Shiga Toxin. Vero cells, Shiga toxin protein synthesis inhibition reporter. inhibition, % at 38.7 µM. 290,000 tested, 9.2% active. AID 2315, 2010; in the data active = inhibition mostly above about 28%, no sharp cut-off; inactive = mostly below about 43%
Pf growth 48h: Primary qHTS for delayed death inhibitors of the malarial parasite plastid, 48 hour incubation. P. falciparum luciferase growth in erythrocytes, 48 h. Potency, µM (highest dose often 28.7 µM), usual class: inhibitors. 310,000 tested, 5.9% active. AID 504832, 2011
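Here the parasites carry a stable luciferase gene and grow inside erythrocytes in Albumax-based RPMI medium with compound for one erythrocytic cycle. Activity is scored as loss of luminescent signal.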
HCMV inh: qHTS Assay for inhibitors of the human cytomegalovirus (HCMV); HFF cells, HCMV-luciferase reporter, 72 h; stronger effect = lower value; activity change, negative = inhibition, % at 57.5 µM; 410,000 tested, 4.5% active; in the data active = activity change below about -60%; inconclusive = no clear call, values can overlap the other calls; inactive = above about -39%
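Cell-based, HFFs, 1000 cells/well, 16 h 37C; cpds in DMSO + HCMV-luc, MOI 1 PFU/cell; 72 h 37C; OneGlo luminescence after 5 min RT; norm. to buffer vs Salinomycin 10uM.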
Of the large screens only hits and unclear results are named; the others gave an inactive call. Unless noted, calls follow the shape of the dose curve; as a rule, active = well fitted inhibition curve with a large enough effect; inconclusive = small, poorly fitted or top-dose-only effect, or another doubt; inactive = no such curve, though single readings can be large or run the other way.

O=C(CCN1C(=O)/C(=C/C=C/c2ccccc2)SC1=S)Nc1cccnc1	CHX counter 46.9, Shiga inhibitor 86.1
Cc1ccc(-n2nc3ccc(NC(=O)c4cccc([N+](=O)[O-])c4C)cc3n2)cc1	CHX counter 28
COC(=O)c1cccc(NC(=O)Nc2ccc(Cl)cc2Cl)c1	Pf growth 96h inconclusive
COc1ccc2c(c1)c1c(c(=O)n(-c3cccc(C)c3)c(=O)n1Cc1cccc(Cl)c1)n2C	HCMV inh -67 (no result: CHX counter, Pf growth 96h, Shiga inhibitor, Pf growth 48h)
CCCn1c(-c2ccc(OC)cc2)nc2nc3ccccc3nc21	Pf growth 96h 3.7µM
O=c1[nH]cnc2nc(-c3ccccc3)c(-c3ccccc3)nc12	none
CCCOc1ccc(OCCSc2nnc(N)s2)cc1	CHX counter 25.6, Shiga inhibitor 94.6 (no result: Pf growth 96h)
COc1ccc(CCn2c(-c3ccco3)nc3nc4ccccc4nc32)cc1	Shiga inhibitor 43, Pf growth 48h inconclusive
Cc1sc(NC(=O)c2ccco2)c(C(c2cccnc2)N2CCN(CCO)CC2)c1C (stereo not drawn)	Pf growth 96h inconclusive, Pf growth 48h inconclusive
CC(=NCc1ccco1)c1c(O)n(-c2ccccc2)c(=O)[nH]c1=O	Pf growth 96h inconclusive
CC(C)C(OC(=O)CN1C(=O)c2ccccc2C1=O)C(=O)NC1CCCCC1 (stereo not drawn)	none
COc1ccc2nc3oc(C(=O)Nc4cccc(C(F)(F)F)c4)cc3cc2c1	none (no result: CHX counter, Pf growth 96h, Shiga inhibitor, Pf growth 48h)
COc1ccccc1-n1c(SCC(=O)Nc2cccc(C)c2)nc2c(c1=O)SCC2	Pf growth 96h 10µM (no result: Pf growth 48h)
CCCCCn1c(-c2ccco2)nc2nc3ccccc3nc21	CHX counter 9.2, Pf growth 96h inconclusive, Pf growth 48h inconclusive
CSc1ccccc1NC(=O)c1cccnc1	CHX counter 15
O=C(C1CCCCN1S(=O)(=O)c1ccccc1[N+](=O)[O-])N1CCCCC1 (stereo not drawn)	none
Cn1c(=O)oc2cc(S(=O)(=O)N3CCOCC3)ccc21	Pf growth 48h inconclusive
O=c1c2ccccc2cnn1Cc1n[nH]c(=S)n1-c1ccc(Cl)cc1	CHX counter 72, Shiga inhibitor 52
Cn1cc(/C=N\NC(=O)C2COc3ccccc3O2)c2ccccc21 (stereo not drawn)	none
Cc1ccccc1NC(=O)Cn1c(=O)oc2ccccc21	Pf growth 96h 4.15µM
O=C(O)c1ccc(-c2noc(-c3cccc(Cl)c3)n2)cc1	none (no result: CHX counter, Pf growth 96h, Shiga inhibitor, Pf growth 48h)
CC1(C)N=C(N)NC(Nc2ccc(Br)cc2)=N1	Pf growth 48h 5.2µM (no result: Pf growth 96h)
O=C1CSC(c2cccc(F)c2)N1c1c(F)cccc1F (stereo not drawn)	none
COc1ccc(NC(=O)Nc2ccc(Br)c(C)c2)cc1	Shiga inhibitor 31
CC(C)(C)n1nnnc1C(c1cc2ccccc2o1)N(Cc1ccccc1)Cc1ccccc1 (stereo not drawn)	HCMV inh -87 (no result: CHX counter, Pf growth 96h, Shiga inhibitor, Pf growth 48h)
CSc1nc(NCc2ccccc2)c2c3c(sc2n1)CN(C)CC3	CHX counter 19, Pf growth 96h inconclusive, Shiga inhibitor 53, Pf growth 48h 13µM
OCC(O)CS (stereo not drawn)	none (no result: CHX counter, Shiga inhibitor, HCMV inh)
Cc1c(/C=N\NC(=O)C2COc3ccccc3O2)c2ccccc2n1C (stereo not drawn)	Pf growth 96h inconclusive, HCMV inh -86
O=C(Nc1ccc(Cl)c(Cl)c1)Nc1ccccc1O	CHX counter 57, Shiga inhibitor 91
O=C1N(c2ccccc2C(F)(F)F)O[C@]1(c1ccccc1)C1CCCCC1	Pf growth 96h 1µM, Pf growth 48h inconclusive (no result: CHX counter, Shiga inhibitor)
Nc1nnc(SCCCOc2ccc(F)cc2)s1	Pf growth 96h inconclusive
CCCCNC(=O)c1cc(-c2ccccc2)sc1N	none (no result: CHX counter, Pf growth 96h, Shiga inhibitor, Pf growth 48h)
O=C1c2ccccc2C(c2nnnn2-c2ccc3c(c2)OCCO3)N1Cc1ccc2c(c1)OCO2 (stereo not drawn)	none (no result: CHX counter, Pf growth 96h, Shiga inhibitor, Pf growth 48h)
CC(=C\c1ccccc1)/C=C1/SC(=S)N(CCC(=O)Nc2ccccn2)C1=O	Pf growth 48h inconclusive (no result: HCMV inh)
Cc1cc(NC2CCCC2)n2nc(C)c(-c3ccccc3)c2n1	CHX counter 29, Pf growth 96h inconclusive, Pf growth 48h inconclusive
CSc1ccccc1NC(=O)c1ccccn1	CHX counter 18, Shiga inhibitor 45
CCOCCCNC(=O)C(c1ccc(OC)cc1)N(Cc1cccs1)C(=O)c1ccc(NC(C)=O)cc1 (stereo not drawn)	none (no result: CHX counter, Pf growth 96h, Shiga inhibitor, Pf growth 48h)
Cc1ccc(-n2nc3ccc(NC(=O)C(C)C)cc3n2)cc1	CHX counter 54, Shiga inhibitor 119
CCOC(=O)C1=C(c2ccccc2)NC(SCC(=O)NC2CCCCC2)=C(C#N)C1c1ccco1 (stereo not drawn)	Pf growth 48h 11.7µM
CC(C)(C)c1ccc(S(=O)(=O)N2CCN(Cc3noc(CCC(=O)N4CCCCC4)n3)CC2)cc1	none (no result: CHX counter, Pf growth 96h, Shiga inhibitor, Pf growth 48h)
COc1ccc(OC)c(-c2csc(NC(=O)C3c4ccccc4Oc4ccccc43)n2)c1	HCMV inh -65.8
Cc1nc2ccccc2c(=O)n1-c1ccccc1C(F)(F)F	Pf growth 96h inconclusive, Pf growth 48h inconclusive
CCC(CNc1cc(OC)cc2cccnc12)NC1CCCCC1 (stereo not drawn)	Pf growth 96h inconclusive, Pf growth 48h inconclusive
CCN1CCN(C(C(=O)NC2CCCCC2)c2ccnc3ccccc23)CC1 (stereo not drawn)	none (no result: CHX counter, Pf growth 96h, Shiga inhibitor, Pf growth 48h)
O=C(NCCc1ccccc1)C(=O)NCC1CCNCC1	none (no result: HCMV inh)
CC(C)CC(=O)Nc1ccc2nn(-c3ccccc3)nc2c1	CHX counter 66, Shiga inhibitor 53
O=C(O)Cn1cnc2c(oc3ccccc32)c1=O	none
CC(C)(C)N(NC(=O)Nc1ccc(Cl)c(Cl)c1)C(=O)c1ccccc1	Pf growth 96h inconclusive, Pf growth 48h 12µM, HCMV inh -80
Cc1c(O)ccc(/C(Cc2ccc3ccccc3n2)=N\N)c1O	CHX counter 29.5, Pf growth 96h inconclusive, Shiga inhibitor 67.8, Pf growth 48h inconclusive
O=C(N/N=C/c1c(O)n(-c2ccccc2Cl)c(=O)c2ccccc12)C1COc2ccccc2O1 (stereo not drawn)	Pf growth 96h inconclusive (no result: HCMV inh)
Cc1ccc(-n2c(O)c(/C=N/NC(=O)C3COc4ccccc4O3)c3ccccc3c2=O)cc1 (stereo not drawn)	HCMV inh -61
COc1ccc(C(=O)N2CCn3c2nc2ccccc23)cc1	none
O=S(=O)(c1ccc2c(c1)oc1ccccc12)N1CCOCC1	Pf growth 48h 13µM
CCOc1ccc(-n2nc3ccc(NC(=O)c4cccc(F)c4)cc3n2)cc1	none (no result: CHX counter, Pf growth 96h, Shiga inhibitor, Pf growth 48h)
